Measured values taken from paper PMC5540273 (PLoS ONE, 2017).

Tests used:
Details in all cases: concentration: 1 μM, replicates: in singlicate; n = 1
[1] = test system: MRCKA
[2] = test system: T1, MRCKB
T1 construct: gene CDC42BPB

[3] = test system: MST1R
[4] = test system: T2, MST1
T2 construct: gene STK4

[5] = test system: T3, MST2
T3 construct: gene STK3

[6] = test system: T4, MST3
T4 construct: gene STK24

[7] = test system: MST4
[8] = test system: MTOR
[9] = test system: MUSK
[10] = test system: MYLK2
[11] = test system: MYLK4
[12] = test system: MYLK
[13] = test system: MYO3A
[14] = test system: MYO3B
[15] = test system: T5, NDR1
T5 construct: gene STK38

[16] = test system: NDR2
[17] = test system: NEK10
[18] = test system: NEK11
[19] = test system: NEK1
[20] = test system: NEK2
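Also: KINOMEscan kinase panel screen.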

| SMILES | %Inh [1] | %Inh [2] | %Inh [3] | %Inh [4] | %Inh [5] | %Inh [6] | %Inh [7] | %Inh [8] | %Inh [9] | %Inh [10] | %Inh [11] | %Inh [12] | %Inh [13] | %Inh [14] | %Inh [15] | %Inh [16] | %Inh [17] | %Inh [18] | %Inh [19] | %Inh [20] |
| --- | --- | --- | --- | --- | --- | --- | --- | --- | --- | --- | --- | --- | --- | --- | --- | --- | --- | --- | --- | --- |
| C[C@H]1CC[C@@H](C(=O)Nc2ccccc2)CN1c1cc(-c2ccc3c(N)n[nH]c3c2)nc(N)n1 [GSK2283293] | 65% | 0% | 17% | 0% | 0% | 0% | 0% | 8% | 13% | 1% | 0% | 40% | 7% | 0% | 13% | 0% | 0% | 0% | 0% | 0% |
| CN1CCC(n2cnc(-c3ccc(F)cc3)c2-c2ccnc(NC3CCNCC3)n2)CC1 [SB-229482] | 6% | 0% | 33% | 3% | 24% | 0% | 0% | 0% | 0% | 21% | 11% | 5% | 14% | 0% | 0% | 0% | 13% | 0% | 0% | 0% |
| Fc1cccc(COc2ccc(Nc3ncnc4sc(-c5ccc[nH]5)cc34)cc2Cl)c1 [GW707818] | 23% | 6% | 33% | 0% | 18% | 8% | 0% | 13% | 0% | 14% | 13% | 13% | 17% | 0% | 23% | 17% | 4% | 24% | 0% | 15% |
| CCc1nc(-c2cccc(N(C)S(=O)(=O)c3ccccc3)c2)c(-c2ccnc(Nc3ccc(N4CCN(C(C)=O)CC4)nc3)n2)s1 [GSK1645895] | 0% | 0% | 40% | 3% | 16% | 15% | 0% | 2% | 1% | 0% | 7% | 15% | 23% | 0% | 15% | 0% | 0% | 0% | 14% | 9% |
| NC(=O)c1sc(-n2cnc3ccccc32)cc1OCc1ccccc1F [GSK1024306] | 17% | 0% | 9% | 0% | 0% | 0% | 0% | 19% | 0% | 7% | 6% | 2% | 3% | 0% | 0% | 11% | 22% | 32% | 0% | 0% |
| COc1ccc(NC(=O)Nc2ccc(C)c(-c3ccc(C(=O)Nc4ccncc4)cc3)c2)cc1 [GSK1398475] | 19% | 0% | 36% | 0% | 0% | 0% | 0% | 4% | 0% | 0% | 0% | 0% | 1% | 0% | 17% | 0% | 0% | 0% | 0% | 0% |
| CN1c2ccc(-c3ccc(C(=O)NCCO)cc3)cc2-c2[nH]ncc2S1(=O)=O | 0% | 5% | 0% | 5% | 35% | 10% | 0% | 23% | 0% | 0% | 0% | 87% | 6% | 0% | 26% | 0% | 0% | 0% | 8% | 6% |
| Cn1cc(-c2ccc3c(c2)CCN3C(=O)Cc2cccc(C(F)(F)F)c2)c2c(N)ncnc21 [GSK2606414] | 0% | 0% | 6% | 14% | 0% | 0% | 0% | 0% | 6% | 24% | 0% | 1% | 0% | 7% | 0% | 0% | 18% | 14% | 0% | 15% |
| CSc1ccc(NC2=C(c3ccccc3Cl)C(=O)NC2=O)cc1 [SB-342411] | 0% | 0% | 27% | 6% | 0% | 0% | 8% | 13% | 0% | 8% | 10% | 4% | 0% | 0% | 31% | 0% | 29% | 0% | 75% | 8% |
| O=C(CCO)NCCn1ccc2ncnc(Nc3ccc(Oc4cccc(C(F)(F)F)c4)c(Cl)c3)c21 | 0% | 2% | 0% | 0% | 0% | 0% | 0% | 31% | 0% | 0% | 6% | 0% | 0% | 3% | 20% | 0% | 0% | 0% | 0% | 0% |
| COc1ccc(NC(=O)c2ccc(-c3cc(-c4nnc(C)o4)ccc3C)cc2)cc1 [GW595885] | 0% | 3% | 34% | 0% | 0% | 0% | 0% | 14% | 12% | 0% | 0% | 14% | 16% | 16% | 12% | 0% | 16% | 0% | 0% | 0% |
| Cl.O=S(=O)(c1cccc(F)c1)c1ccc(Nc2ncnc3cc(Br)sc23)cc1Cl [GSK306886] | 18% | 9% | 20% | 0% | 9% | 2% | 0% | 12% | 8% | 3% | 9% | 3% | 22% | 0% | 8% | 1% | 0% | 1% | 32% | 5% |
| N#Cc1ccc(Oc2ccc(Nc3ncnc4cc[nH]c34)cc2Cl)cc1 | 12% | 32% | 11% | 10% | 19% | 24% | 0% | 13% | 6% | 16% | 13% | 30% | 18% | 38% | 33% | 0% | 3% | 0% | 0% | 10% |
| Nc1nc(-c2cccnc2)c(-c2ccnc3ccccc23)s1 [GW684083] | 0% | 0% | 18% | 4% | 10% | 10% | 0% | 27% | 11% | 0% | 83% | 15% | 0% | 0% | 0% | 11% | 77% | 27% | 0% | 13% |
| Fc1ccc(Nc2nccc(-c3c(-c4ccc(Cl)cc4)nn4ncccc34)n2)cc1F [GW829058] | 2% | 21% | 0% | 13% | 11% | 0% | 30% | 26% | 26% | 16% | 0% | 38% | 15% | 21% | 24% | 28% | 19% | 25% | 17% | 16% |
| O=C(Nc1n[nH]c2nc(-c3ccco3)c(Br)cc12)c1ccc(CN2CCCC2)cc1.O=C(O)[C@H](O)[C@@H](O)C(=O)O [SB-742352] | 0% | 0% | 0% | 0% | 17% | 0% | 9% | 0% | 9% | 96.3% | 5% | 83% | 0% | 8% | 0% | 0% | 0% | 0% | 0% | 6% |
| Cn1ccc2ncnc(Nc3ccc(Oc4cccc(Cl)c4)c(Cl)c3)c21 | 0% | 0% | 42% | 6% | 25% | 10% | 0% | 0% | 3% | 20% | 3% | 0% | 0% | 3% | 22% | 11% | 2% | 0% | 0% | 0% |
| C[C@@H]1CCN(C(=O)CO)C[C@@H]1N(C)c1ncnc2[nH]ccc12 | 0% | 100% | 21% | 12% | 0% | 11% | 0% | 55% | 0% | 2% | 0% | 3% | 0% | 0% | 6% | 14% | 48% | 0% | 0% | 0% |
| c1ccc(-c2ccc3c(-c4ccnc(Nc5ccc6c(c5)OCCO6)n4)cnn3n2)cc1 [GW818941] | 11% | 6% | 41% | 23% | 4% | 1% | 0% | 17% | 16% | 27% | 0% | 11% | 15% | 0% | 11% | 0% | 19% | 0% | 0% | 0% |
| CCc1nc(-c2cccc(C)c2)c(-c2ccnc(NC(=O)c3ccccc3)c2)s1 | 0% | 0% | 32% | 11% | 12% | 8% | 9% | – | 0% | 0% | 0% | 18% | 65% | 0% | 0% | 22% | 6% | 0% | 0% | 0% |
| Fc1cccc(COc2ccc(Nc3ncnc4cc[nH]c34)cc2Cl)c1 | 10% | 0% | 30% | 16% | 19% | 23% | 0% | 0% | 10% | 0% | 8% | 10% | 4% | 29% | 24% | 8% | 0% | 0% | 0% | 12% |
